# Screening data: PubChem, Sanford-Burnham Center for Chemical Genomics
# CYP2C19 act – activators of human cytochrome P450 2C19; 96,000 tested, under 10 active; recombinant CYP2C19, luciferin-H EGE luminescence; hits give high values; 0 = fully inhibited enzyme, 1 = untreated enzyme; activation factor at 5 µM; P33261;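 active = activation factor of at least 2 at 5 µM in the primary screen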;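 also: 0 = wells with 2.5 mM tranylcypromine and 1 = vehicle-only wells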
# CYP2C9 activ – activators of human CYP2C9 | P11712 | recombinant CYP2C9, luciferin-H conversion, luminescence; hits give high values; factor 1 = untreated enzyme, 0 = blocked | activation factor at 5 µM | 96,000 compounds, 1.4% hits | AID 1024;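 active = activation factor of 2 or more for CYP2C9 at a 5 µM dose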;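 also: 0 = sulfaphenazole-blocked wells and 1 = vehicle-only wells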
# PTK2B oligo ant – blocks oligomerization of human Pyk2 in cells | Q14289 | Q293 cells, Pyk2 FERM NanoBiT luminescence; hits give low values | z-score (the deposit names both 25 µM and 10 µM) | 99,000 compounds, 0.83% hits | AID 1347419;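 active = Z-score of -3 or lower, scaled per plate to the spread of control and sample wells; inactive = z-score above -3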;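 also: negative z-score means lost luminescence so less FERM oligomerization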
# Target sequence (Q14289 whole entry, looked up): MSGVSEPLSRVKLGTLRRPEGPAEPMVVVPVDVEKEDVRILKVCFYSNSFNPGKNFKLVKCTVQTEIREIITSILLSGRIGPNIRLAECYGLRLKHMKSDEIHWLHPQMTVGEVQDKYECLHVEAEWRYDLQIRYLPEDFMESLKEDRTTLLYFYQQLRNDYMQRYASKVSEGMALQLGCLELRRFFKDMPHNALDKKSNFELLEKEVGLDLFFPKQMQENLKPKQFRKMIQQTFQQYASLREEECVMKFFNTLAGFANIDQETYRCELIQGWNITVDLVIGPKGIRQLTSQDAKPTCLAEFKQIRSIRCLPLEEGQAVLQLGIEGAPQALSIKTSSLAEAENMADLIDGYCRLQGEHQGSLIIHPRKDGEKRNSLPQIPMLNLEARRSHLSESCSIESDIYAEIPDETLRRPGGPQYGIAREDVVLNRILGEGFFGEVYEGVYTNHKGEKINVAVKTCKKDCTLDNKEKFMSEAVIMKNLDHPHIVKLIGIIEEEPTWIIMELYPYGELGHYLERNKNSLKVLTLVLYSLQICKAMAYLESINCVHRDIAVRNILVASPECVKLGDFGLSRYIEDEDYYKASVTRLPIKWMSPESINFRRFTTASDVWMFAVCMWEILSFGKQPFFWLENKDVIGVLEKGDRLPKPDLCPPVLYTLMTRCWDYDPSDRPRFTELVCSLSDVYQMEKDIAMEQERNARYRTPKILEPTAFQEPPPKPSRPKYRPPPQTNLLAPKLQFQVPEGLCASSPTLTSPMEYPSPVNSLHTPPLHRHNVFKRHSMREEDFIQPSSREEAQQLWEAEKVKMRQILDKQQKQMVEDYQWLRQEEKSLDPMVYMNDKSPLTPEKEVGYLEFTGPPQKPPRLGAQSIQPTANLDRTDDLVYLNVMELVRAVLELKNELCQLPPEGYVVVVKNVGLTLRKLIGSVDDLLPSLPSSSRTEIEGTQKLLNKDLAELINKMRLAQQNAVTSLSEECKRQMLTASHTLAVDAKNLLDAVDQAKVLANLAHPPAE
# CYP2C9 inh – inhibitors of human CYP2C9; P11712; CYP2C9 Supersomes, luciferin-H conversion, luminescence; inhibition, % at 5 µM; 96,000 compounds, 20% hits;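 active = blocking of liver enzyme CYP2C9 beyond about 50% at 5 µM, limit read from the data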
# CYP2C19 inh – blocks human cytochrome P450 2C19; P33261; CYP2C19 Supersomes, luciferin-H EGE luminescence, 30 min; inhibition, % at 5 µM; 96,000 compounds, 21% hits; AID 778;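 active = CYP2C19 inhibition above a set limit at 5 µM in the primary screen, cut at about 50% in these data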;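 also: plate controls were negative control wells for no effect and 2.5 mM tranylcypromine positive control for full effect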
# Active calls of the source: *; . = not tested or not shown. Most compounds without a hit are left out; they make up all but 28% or so of the library.
SMILES,CYP2C19 act,CYP2C9 activ,PTK2B oligo ant,CYP2C9 inh,CYP2C19 inh
CCC(CC)C(=O)c1c[nH]c(C(=O)NCC2CCCO2)c1 (stereo unspecified),1,1,0.87,1.2,0.8
O=C(NCCc1csc(-c2cccnc2)n1)c1ccccc1,0.2,0.4,.,64.9*,82.4*
Cc1ccc(Cl)c(NC(=S)N(CCCN2CCOCC2)Cc2ccco2)c1,0.9,0.9,0.2,12.7,6.3
COCCNC(=O)C(c1ccc(F)cc1)N(Cc1ccco1)C(=O)CCC(=O)Nc1nccs1 (stereo unspecified),0.5,0.6,-0.1,36.4,53.0*
O=C1c2ccccc2S(=O)(=O)N1Cc1nnc(-c2ccccc2Br)o1,.,.,2.33,.,.
CNCc1ccccc1Sc1ccc(OC)c(OC)c1,0.4,0.8,-0.54,20.4,57.7*
O=C(Nc1ccc(Cl)cc1)N1CCSc2ccccc21,0.9,0.7,-0.78,29.7,14.2
O=C(Nc1ccc(F)cc1)c1cccc(NC(=O)C2C3CC4OC(=O)C2C4C3)c1 (stereo unspecified),1.1,1,-0.38,2.9,-8.2
C=CCn1nnc2sc3c(c2c1=O)CCC(C)C3 (stereo unspecified),0,0.5,1.36,49.1,96.9*
Cc1ccc(-c2ccc(=O)n(CC(=O)N3CCN(c4cc(Cl)ccc4C)CC3)n2)cc1,0.9,1,-0.27,-1.9,9.4
COc1ccc(N(CC(=O)N/N=C/c2ccc(-c3ccc([N+](=O)[O-])cc3)o2)S(=O)(=O)c2ccc(C)cc2)cc1,.,.,-0.43,.,.
CN1C(=O)CSc2ccc(NC(=O)NCCC3=CCCCC3)cc21,0.8,0.7,-0.51,27.5,24.7
CS(=O)(=O)c1ccccc1-c1nc(-c2ccc(C(F)(F)F)cc2)no1,1,3.1*,-1.35,-208.0,4.6
CC1=CC(C)(C)N2C(=O)C3(C(C#N)=C(N)OC4=C3C(=O)CC(C)(C)C4)c3c(C)c(C)cc1c32 (stereo unspecified),0.9,0.9,-0.44,8.9,8.3
CC12CC(NC(=O)N1c1cccc(C(=O)NCc3ccc4c(c3)OCO4)c1)c1cc(Cl)ccc1O2 (stereo unspecified),0.4,0.2,-0.87,78.7*,59.2*
Cc1cc(/C=N\NC(=O)c2cccs2)c(C)n1-c1ccc2ncccc2c1,0.8,0.5,-1.04,45.1,15.9
CCOC(=O)c1cc(-c2ccccc2)nc2c1c(C)nn2-c1ccccn1,1.1,1.2,-2.35,-22.1,-7.1
CCOC(=O)c1c(NC(=O)CSc2nnc(-c3ccncc3)n2Cc2ccco2)sc(C(C)=O)c1C,.,.,0.14,.,.
COc1ccc(Cn2nnnc2C(c2ccccn2)N2CCN(c3cc(Cl)ccc3C)CC2)cc1 (stereo unspecified),0,0.1,-1.72,87.7*,97.9*
CS(=O)(=O)N(CCc1ccccc1)CC(=O)N1CCN(Cc2ccc3c(c2)OCO3)CC1,1.1,1.1,2.97,-8.7,-8.5
CC(C)C(OC(=O)c1cc2sccc2n1C)C(=O)NCC1CCCO1 (stereo unspecified),0.4,0.6,1.29,43.3,56.5*
COc1ccc(OC)c(CN2CCCC(CO)C2)c1 (stereo unspecified),1.1,1.1,-0.16,-8.4,-9.8
CC(SCc1ccccc1)C(=O)N/N=C/c1ccc2c(c1)OCO2 (stereo unspecified),0.2,0.1,0.74,92.5*,79.6*
COC(=O)c1sccc1NC(=O)CSc1ccccc1NS(=O)(=O)c1ccc(F)cc1,0.7,0.3,-1.21,74.2*,27.0
O=C(Nc1ccccc1-c1nnn(CC(=O)N2CCCc3ccccc32)n1)c1ccc(Cl)cc1,.,.,-0.53,.,.
SMILES,CYP2C19 act,CYP2C9 activ,PTK2B oligo ant,CYP2C9 inh,CYP2C19 inh
COc1ccc(N(CC(=O)NCc2cccnc2)S(=O)(=O)c2c(C)nn(C)c2C)cc1,0.4,0.9,.,14.2,64.0*
CCCOC(=O)C1=C(C)NC2=C(C(=O)CC(C)(C)C2)C1c1ccc(N(C)C)cc1 (stereo unspecified),0.1,0.2,-0.28,79.7*,85.4*
CCOC(=O)C1=C(N)OC2=C(C(=O)CCC2)C1c1cccs1 (stereo unspecified),0.1,0.2,0.06,80.2*,88.2*
Clc1cc(Br)ccc1OCCn1ccnc1,0,0.1,-0.18,93.2*,95.9*
COc1cccc(NC(=O)CNC(C)CCC(C)C)c1 (stereo unspecified),0.2,0.7,0.53,25.9,79.2*
CCCCN(CC)C(=O)Cc1c(C(=O)O)[nH]c2ccc(Cl)cc12,0,0,0.23,95.4*,95.9*
COC(=O)c1c(NC(=O)C2CC=CCC2C(=O)O)sc(C(N)=O)c1C (stereo unspecified),1,0.7,0.21,29.0,1.5
O=C(Cc1c(F)cccc1Cl)Nc1ccon1,0.8,0.2,0.39,77.9*,22.8
COC(=O)C1=C(N)n2c(s/c(=C\c3cccnc3)c2=O)=C(C(=O)OC)C1c1cccnc1 (stereo unspecified),0.3,0.5,.,49.5,69.9*
COc1cccc(C2C(C(=O)OCc3ccccc3)=C(C)Nc3ncnn32)c1OC (stereo unspecified),0.4,0.9,.,10.5,64.0*
COCCn1c(SCC(=O)N2CC(=O)Nc3ccccc32)nnc1-c1ccoc1C,.,.,0.56,.,.
CNC(=O)CSc1nnc(-c2ccncc2)n1Cc1ccccc1,0.8,0.9,-0.24,13.3,17.0
CCOC(=O)/C(C#N)=C/NC(=O)NC(C)(C)C,0.7,0.8,0.05,19.7,34.1
Cc1cc(C(=O)c2ccccc2)nc2ccccc12,0.3,3.2*,0.28,-215.6,68.0*
O=CNC1CCCc2c1[nH]c1ccc(Cl)cc21 (stereo unspecified),0.4,0,-0.03,99.0*,64.9*
COc1ccc(/C(O)=C2/C(=O)C(=O)N(CCN(C)C)C2c2ccc(OC)c(OC)c2)c(C)c1 (stereo unspecified),.,.,1.76,.,.
O=C(Nc1cccc(NC(=O)c2ccc(-c3cccc(Br)c3)o2)c1)c1ccco1,0.5,0.4,-2.58,60.5*,53.7*
COc1c(C)cc(Br)cc1C(=O)Nc1cccc(NC(=O)c2ccco2)c1,0,0.2,-1.4,83.1*,97.1*
O=S(=O)(c1cccc(Cl)c1)N1CCCC1,0.6,1.9,-0.88,-88.6,44.1
COC(=O)CSc1nc(SCc2ccccc2Cl)nc2c1CCCC2,0.5,0.3,-0.27,69.2*,49.6
CC(C)=CCCC(C)CN(C)CCc1ccccn1 (stereo unspecified),0.5,1,0.77,-3.0,47.4
O=C(CCNS(=O)(=O)c1cccs1)N1CCCCCC1,0.8,1.1,1.28,-5.5,19.2
O=C(Nc1nnc(C2CC2)s1)c1cccc(S(=O)(=O)N2CC(c3ccccc3)CC2=O)c1 (stereo unspecified),1,0.8,.,23.7,1.2
O=C(Nc1cccc(F)c1)C1C2C=CC3(CN(CCCN4CCOCC4)C(=O)C13)O2 (stereo unspecified),1.1,1.1,.,-6.8,-9.3
O=S(=O)(Cc1nc2ccccc2s1)c1ccccc1,0.6,2.3*,0.3,-125.3,44.4
CCOc1cc(/C=C2\CCC/C(=C\c3cc(Cl)c(O)c(OCC)c3)C2=O)cc(Cl)c1O,1,0.8,-3.64*,15.6,-1.0
CCCCOc1cccc(NC(=O)CSc2nccn2C)c1,0.7,1,0.73,0.1,31.2
CC12CC(NC(=O)N1c1cccc(C(=O)N3CCN(c4ccccn4)CC3)c1)c1ccccc1O2 (stereo unspecified),0.6,0.4,0.45,63.3*,44.3
Cc1cc([N+](=O)[O-])ccc1NCc1ccccc1,0.1,0.5,-1.16,51.9*,87.2*
